Out of some 5,500 compounds screened, about 2,000 (36%) were called active. Roughly 18% stayed inconclusive and do not appear here. No stated cut-off is given here; in the data, active means normalized growth mostly below about 0.91 (no sharp cut-off); inconclusive means no clear call, values can overlap the other calls; inactive means mostly above about 0.92. This is one part of the list.
Assay: chemical genetic growth profiling, strain panel (AID 1159580);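 further: tested at 20 µM; growth read once vehicle control cultures reached saturation at 30 °C; 1 = growth at the plate median or of vehicle wells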
Conditions: S. cerevisiae deletion strains, growth OD

Measured: normalized growth

CC(C)NC[C@@H](O)c1ccc(O)c(O)c1
active: locus YJR075W, strain HOC1, stronger effect = lower value 1.12 [resistant] | locus YMR307W, strain GAS1, stronger effect = lower value 1.1 [resistant]
inactive: locus YAL013W, strain DEP1, stronger effect = lower value 0.974 | locus YAL040C, strain CLN3, stronger effect = lower value 1.03 | locus YCL061C, strain MRC1 (second series), stronger effect = lower value 0.996 | locus YDR150W, strain NUM1, stronger effect = lower value 1 | locus YDR363W, strain ESC2, stronger effect = lower value 1 | locus YER002W, strain NOP16, stronger effect = lower value 0.984 | locus YGR078C, strain PAC10, stronger effect = lower value 0.99 | locus YNL175C, strain NOP13, stronger effect = lower value 0.984 | locus YNL197C, strain WHI3, stronger effect = lower value 0.985 | locus YNL224C, strain SQS1, stronger effect = lower value 0.997 | locus YNL322C, strain KRE1, stronger effect = lower value 1.01 | locus YOR083W, strain WHI5 (second series), stronger effect = lower value 1.04 | locus YPL241C, strain CIN2, stronger effect = lower value 0.998
